Source: PubChem BioAssay (Tox21)
Unmarked numbers belong to inactive results. Inconclusive results are not listed. A call without a number means that no potency is given here. Activity calls are given as the source filed them. Unless noted, calls come from the whole dose curve; as a rule, active = well fitted curve in the direction sought with a large enough effect in the repeat runs; inconclusive = weak or mixed curves; inactive = no such curve, though single readings can be large; an effect the other way counts as inactive or inconclusive.

What was measured:
[1] = A CellTox Green Cytotoxicity Assay to monitor cytotoxicity in HEK293 cells - 32 hour (AID 1224881); note: nearly all actives have a fitted effect of over 40% in size
In short: (§1)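 Cytotoxicity was tracked continuously in HEK293 cells by a DNA-binding dye excluded from viable cells. Compounds were transferred in DMSO 5 h after seeding; fluorescence was recorded at intervals up to 40 h.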

[2] = A CellTox Green Cytotoxicity Assay to monitor cytotoxicity in HepG2 cells - 0 hour (AID 1224882); note: nearly all actives have a fitted effect of over 35% in size
In short: (§2)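 Real-time, homogeneous cytotoxicity readout: dead-cell DNA staining by CellTox Green in HepG2 monolayers, fluorescence measured at timed intervals up to 40 h of continuous compound exposure.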

[3] = A CellTox Green Cytotoxicity Assay to monitor cytotoxicity in HepG2 cells - 32 hour (AID 1224883); note: nearly all actives have a fitted effect of over 50% in size
In short: as §2

[4] = A CellTox Green Cytotoxicity Assay to monitor cytotoxicity in HEK293 cells - 8 hour (AID 1224884); note: nearly all actives have a fitted effect of over 35% in size; note: potency is the fitted concentration of half-maximal effect
In short: as §1

[5] = qHTS RealTime-Glo MT Cell Viability Assay in HepG2 cells - 16 hour (AID 1224885); note: nearly all actives have a fitted effect of over 50% in size
In short: (§3)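 HepG2 cells were seeded at 600 cells/well together with NanoLuc luciferase and a cell-permeant prosubstrate, preincubated 5 h at 37 C/5% CO2, then pin-dosed with compounds in DMSO. Nonlytic luminescence from viable cells was read at each time point.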

[6] = qHTS RealTime-Glo MT Cell Viability Assay in HEK293 cells - 24 hour (AID 1224886); note: top concentration of the series differs between compounds; nearly all actives have a fitted effect of over 50% in size
In short: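 HEK293 cells were seeded at 600 cells/well together with NanoLuc luciferase and cell-permeant prosubstrate, preincubated 5 h at 37 C/5% CO2, then given compound in DMSO by pintool. Luminescence from viable-cell prosubstrate reduction was read repeatedly over 40 h.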

[7] = qHTS RealTime-Glo MT Cell Viability Assay in HEK293 cells - 8 hour (AID 1224887); note: top concentration of the series differs between compounds; nearly all actives have a fitted effect of over 50% in size
In short: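 Nonlytic bioluminescent viability monitoring. HEK293 at 600 cells/well with reagent; 5 h settle; compound transfer by pintool; plates held at 37 C and read at set time points.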

[8] = A CellTox Green Cytotoxicity Assay to monitor cytotoxicity in HEK293 cells - 16 hour (AID 1224888); note: nearly all actives have a fitted effect of over 35% in size
In short: as §1

[9] = qHTS RealTime-Glo MT Cell Viability Assay in HepG2 cells - 0 hour (AID 1224889); note: nearly all actives have a fitted effect of over 50% in size
In short: as §3

[10] = A CellTox Green Cytotoxicity Assay to monitor cytotoxicity in HepG2 cells - 8 hour (AID 1224890); note: nearly all actives have a fitted effect of over 45% in size
In short: as §2

[11] = qHTS assay to identify small molecule antagonists of the estrogen receptor alpha (ER-alpha) signaling pathway using the BG1 cell line in the presence of 0.1 nM 17-beta-estradiol - cell viability counter screen (AID 1259241); note: nearly all actives have a fitted effect of over 40% in size
In short: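 Live-cell protease activity (CellTiter-Fluor fluorescence, 30 min) was read in the same wells after VM7Luc4E2 cells had been exposed to compounds with 0.1 nM 17beta-estradiol for 22 hr at 37C.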

[12] = molecular target: Androgen receptor (Homo sapiens) (UniProt P10275); assay: qHTS assay to identify small molecule antagonists of the androgen receptor (AR) signaling pathway using the MDA cell line in the presence of 0.5 nM R1881 (AID 1259243); note: nearly all actives have a fitted effect of over 50% in size
Sequence of Androgen receptor (Homo sapiens) (P10275 whole entry, looked up): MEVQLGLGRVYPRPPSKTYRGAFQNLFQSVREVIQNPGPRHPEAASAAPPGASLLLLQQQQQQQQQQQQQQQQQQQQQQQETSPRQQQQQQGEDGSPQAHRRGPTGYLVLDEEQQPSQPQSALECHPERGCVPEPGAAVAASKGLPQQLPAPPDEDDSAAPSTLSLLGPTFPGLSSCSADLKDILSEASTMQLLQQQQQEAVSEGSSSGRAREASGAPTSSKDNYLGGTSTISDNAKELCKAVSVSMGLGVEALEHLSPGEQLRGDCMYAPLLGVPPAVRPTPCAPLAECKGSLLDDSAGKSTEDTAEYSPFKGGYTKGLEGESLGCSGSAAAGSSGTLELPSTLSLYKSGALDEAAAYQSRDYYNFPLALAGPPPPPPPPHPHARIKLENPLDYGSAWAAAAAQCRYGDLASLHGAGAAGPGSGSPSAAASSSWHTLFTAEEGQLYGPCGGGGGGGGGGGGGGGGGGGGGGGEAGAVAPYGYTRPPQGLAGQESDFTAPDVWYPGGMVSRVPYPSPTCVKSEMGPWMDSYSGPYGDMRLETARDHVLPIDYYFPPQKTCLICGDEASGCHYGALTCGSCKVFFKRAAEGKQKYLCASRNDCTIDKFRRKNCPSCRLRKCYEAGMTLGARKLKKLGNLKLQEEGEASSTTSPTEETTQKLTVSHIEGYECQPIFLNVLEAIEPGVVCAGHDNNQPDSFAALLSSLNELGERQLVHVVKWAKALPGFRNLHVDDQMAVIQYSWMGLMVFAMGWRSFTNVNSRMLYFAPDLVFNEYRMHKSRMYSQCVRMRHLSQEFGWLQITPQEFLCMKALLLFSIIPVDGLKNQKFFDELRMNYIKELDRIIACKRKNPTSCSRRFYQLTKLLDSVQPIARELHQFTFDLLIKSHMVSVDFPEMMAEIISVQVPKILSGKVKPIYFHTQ
In short: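 Steps: seed MDA-kb2 cells, incubate 5 hr at 37C; pin-transfer compounds in DMSO; add R1881 to 0.5 nM final; incubate 16 hr; add ONE-Glo, wait 30 min at room temperature; read luminescence.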

[13] = molecular target: Estrogen receptor (Homo sapiens) (UniProt P03372); assay: qHTS assay to identify small molecule antagonists of the estrogen receptor alpha (ER-alpha) signaling pathway using the BG1 cell line in the presence of 0.1 nM 17-beta-estradiol (AID 1259244); note: nearly all actives have a fitted effect of over 50% in size
Sequence of Estrogen receptor (Homo sapiens) (P03372 whole entry, looked up): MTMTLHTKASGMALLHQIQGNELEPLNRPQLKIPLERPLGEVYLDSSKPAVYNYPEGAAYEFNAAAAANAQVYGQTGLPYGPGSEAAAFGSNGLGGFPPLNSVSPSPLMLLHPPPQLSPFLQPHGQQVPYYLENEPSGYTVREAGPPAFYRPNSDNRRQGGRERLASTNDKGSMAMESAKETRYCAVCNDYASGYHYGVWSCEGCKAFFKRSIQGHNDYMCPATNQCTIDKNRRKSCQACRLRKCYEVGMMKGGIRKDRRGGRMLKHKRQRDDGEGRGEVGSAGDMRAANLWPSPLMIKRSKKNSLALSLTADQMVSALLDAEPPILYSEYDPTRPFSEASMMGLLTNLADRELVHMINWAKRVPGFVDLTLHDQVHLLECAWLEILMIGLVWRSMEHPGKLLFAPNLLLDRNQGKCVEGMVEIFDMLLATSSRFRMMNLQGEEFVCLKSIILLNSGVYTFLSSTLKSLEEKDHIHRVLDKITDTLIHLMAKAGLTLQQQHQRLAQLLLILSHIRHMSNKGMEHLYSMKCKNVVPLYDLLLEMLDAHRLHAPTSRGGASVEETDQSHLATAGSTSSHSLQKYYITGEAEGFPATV
In short: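 After 5 days in hormone-depleted medium (charcoal-stripped serum, no phenol red), VM7Luc4E2 cells were seeded, incubated 24 h, then co-treated with compound and 0.1 nM (final) estradiol for 22 h before luminescence detection.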

[14] = qHTS assay to identify small molecule HDAC inhibitors (AID 1259364); note: top concentration of the series differs between compounds; nearly all actives have a fitted effect of over 45% in size
In short: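 Homogeneous cell-based luminescent assay of endogenous class I/II HDAC activity; HCT-116 cells, 2 h compound exposure, 30 min HDAC-Glo development at RT.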

[15] = qHTS assay to identify small molecule HDAC inhibitors - cell viability counter screen (AID 1259365)
In short: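 HCT-116 (wild type), 1,500 cells/well, overnight 37C/5% CO2; compound in DMSO 2hr; CellTiter-Glo 30min RT; luminescence read.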

[16] = qHTS assay to identify small molecule agonists of the sonic hedgehog signaling (Shh) pathway - cell viability counter screen (AID 1259366); note: nearly all actives have a fitted effect of over 50% in size
In short: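 CellTiter-Fluor fluorescence read-out, 1 hr at 37C, added after 23hr compound exposure. Cells: 3T3 Gli1-Luc, an NIH/3T3 clone with stably integrated Gli1-Luc reporter, plated 4hr before compound.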

[17] = qHTS assay to identify small molecule antagonists of the sonic hedgehog signaling (Shh) pathway - cell viability counter screen (AID 1259367); note: nearly all actives have a fitted effect of over 55% in size
In short: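 After a 4 hr settling period, 3T3 Gli1-Luc cells were treated with DMSO-dissolved chemicals and conditioned medium, kept 24 hr at 37C in 5% CO2, and assayed for viability by CellTiter-Fluor fluorescence following 1 hr reagent incubation.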

[18] = qHTS assay to identify small molecule agonists of the sonic hedgehog signaling (Shh) pathway (AID 1259368; calls by dose curve;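 note: NIH/3T3-derived 3T3Gli1-Luc cells carrying a stable Gli1-driven firefly luciferase reporter; series mostly up to about 92 µM; nearly all actives have a fitted effect of over 15% in size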)
In short: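 Steps: seed 3T3 Gli1-Luc cells, incubate 4 hr at 37 C, pin-transfer compounds in DMSO alongside a positive control, incubate 24 hr, add luciferase detection reagent, wait 30 min at room temperature, read luminescence.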

[19] = qHTS assay to identify small molecule antagonists of the androgen receptor (AR) signaling pathway using the MDA cell line in the presence of 0.5 nM R1881 - cell viability counter screen (AID 1259242); note: nearly all actives have a fitted effect of over 45% in size
In short: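 Cytotoxicity toward MDA-kb2 cells is measured by CellTiter-Fluor live-cell protease fluorescence after 16 hr compound exposure at 37C in the presence of 0.5 nM R1881 stimulator.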

[20] = qHTS assay to identify small molecule phospholipidosis (PLD) inducers (AID 1259344; active = well fitted curve in the direction sought with a large enough effect; an effect the other way counts as inactive or inconclusive)
In short: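 HepG2 cells grown on collagen I take up LipidTOX Red while exposed to compound for 24 h; after fixation they are imaged at 20x and pit metrics are extracted.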

| Structure (SMILES) | Potency [1] | outcome [2] | Potency [3] | Potency [4] | outcome [5] | Potency [6] | Potency [7] | outcome [8] | Potency [9] | outcome [10] | Potency [11] | Potency [12] | Potency [13] | Potency [14] | outcome [15] | Potency [16] | Potency [17] | outcome [18] | outcome [19] | outcome [20] |
| --- | --- | --- | --- | --- | --- | --- | --- | --- | --- | --- | --- | --- | --- | --- | --- | --- | --- | --- | --- | --- |
| CC(C)(C)NC(N)=O | inactive | inactive | inactive | inactive | inactive | inactive | inactive | inactive | inactive | inactive | inactive | inactive | inactive | inactive | inactive | inactive | inactive | inactive | – | – |
| ClCCCl | inactive | inactive | inactive | inactive | inactive | inactive | inactive | inactive | inactive | – | inactive | – | inactive | inactive | inactive | inactive | inactive | inactive | inactive | – |
| CCC(C)(CCC(C)C)C(=O)O (centres undefined) | inactive | inactive | inactive | inactive | inactive | inactive | inactive | inactive | inactive | – | – | – | – | inactive | inactive | inactive | inactive | inactive | inactive | – |
| CCCCNc1ccc(C(=O)OCCN(C)C)cc1 | inactive | inactive | inactive | inactive | inactive | inactive | inactive | inactive | inactive | inactive | inactive | – | – | inactive | inactive | inactive | inactive | inactive | – | inactive |
| COc1cc(NS(=O)(=O)c2ccc(N)cc2)nc(OC)n1 | inactive | inactive | inactive | inactive | inactive | inactive | inactive | inactive | inactive | inactive | – | inactive | inactive | inactive | inactive | inactive | inactive | inactive | inactive | inactive |
| CC(C)CC(C)CC(C)CC(C)COC(=O)c1ccccc1C(=O)OCC(C)CC(C)CC(C)CC(C)C (centres undefined) | inactive | inactive | inactive | inactive | inactive | inactive | inactive | inactive | inactive | inactive | – | – | – | inactive | inactive | inactive | inactive | inactive | – | – |
| Cc1cc(C(C)(C)C)c(O)c(C)c1CC1=NCCN1 | inactive | inactive | inactive | inactive | inactive | inactive | inactive | inactive | inactive | – | inactive | inactive | inactive | inactive | inactive | inactive | inactive | inactive | inactive | inactive |
| Cc1cc(Cl)c(C)cc1Cl | inactive | inactive | inactive | inactive | inactive | inactive | inactive | inactive | inactive | – | – | inactive | – | inactive | inactive | inactive | inactive | inactive | – | – |
| CCC(CC)CO | inactive | inactive | inactive | inactive | inactive | inactive | inactive | inactive | inactive | – | inactive | inactive | inactive | inactive | inactive | inactive | inactive | inactive | inactive | – |
| CC(N)C(=O)OC(C)(C)Cc1ccc(Cl)cc1 (centres undefined) | inactive | inactive | inactive | inactive | inactive | inactive | inactive | inactive | – | inactive | inactive | – | inactive | inactive | inactive | inactive | inactive | inactive | inactive | – |
| COC(=O)[C@@H]1[C@H]2C[C@H]3c4[nH]c5ccccc5c4CCN3C[C@@H]2CC[C@@H]1O | inactive | inactive | inactive | inactive | inactive | inactive | inactive | inactive | inactive | inactive | inactive | – | inactive | inactive | inactive | inactive | inactive | inactive | – | inactive |
| CCCCOCCOC(=O)COc1nc(Cl)c(Cl)cc1Cl | inactive | inactive | inactive | 38.9 µM (active) | inactive | inactive | inactive | inactive | – | inactive | inactive | – | inactive | inactive | inactive | inactive | inactive | inactive | inactive | – |
| On1nnc2ccccc21 | inactive | inactive | inactive | inactive | inactive | inactive | inactive | inactive | inactive | – | – | – | inactive | inactive | inactive | inactive | inactive | inactive | – | – |
| Nc1ccc(S(=O)(=O)Nc2ccc(Cl)nn2)cc1 | inactive | inactive | inactive | inactive | inactive | inactive | inactive | inactive | inactive | – | inactive | inactive | inactive | inactive | inactive | inactive | inactive | inactive | inactive | inactive |
| Cc1ccccc1N=O | inactive | inactive | inactive | inactive | inactive | inactive | inactive | inactive | inactive | inactive | – | – | – | inactive | inactive | inactive | inactive | inactive | – | – |
